Source: PubChem BioAssay AID1984 (Sanford-Burnham Center for Chemical Genomics, 2009)
The campaign covered roughly 290,000 compounds. About 35 (0.01%) were called active. The sample holds actives, similar compounds and a random draw of the others, so the mix is not that of the screen.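 How the source made its calls: active means EGFP signal decrease of at least 30% at 10 µM or well 3 SD below plate mean, unless failing retest; inactive means the rest, including hits failing retest or dose response.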

target: p/CIP-EGFP fusion (nuclear receptor coactivator 3, mouse) (UniProt Q05BA5); assay: compounds lowering mouse p/CIP (NCOA3) protein levels – fluorescence, F442A cells, EGFP fusion, primary screen (AID 1984); settings: 16 h, at 10 µM, active compounds read high
Sequence (Q05BA5 1-1403): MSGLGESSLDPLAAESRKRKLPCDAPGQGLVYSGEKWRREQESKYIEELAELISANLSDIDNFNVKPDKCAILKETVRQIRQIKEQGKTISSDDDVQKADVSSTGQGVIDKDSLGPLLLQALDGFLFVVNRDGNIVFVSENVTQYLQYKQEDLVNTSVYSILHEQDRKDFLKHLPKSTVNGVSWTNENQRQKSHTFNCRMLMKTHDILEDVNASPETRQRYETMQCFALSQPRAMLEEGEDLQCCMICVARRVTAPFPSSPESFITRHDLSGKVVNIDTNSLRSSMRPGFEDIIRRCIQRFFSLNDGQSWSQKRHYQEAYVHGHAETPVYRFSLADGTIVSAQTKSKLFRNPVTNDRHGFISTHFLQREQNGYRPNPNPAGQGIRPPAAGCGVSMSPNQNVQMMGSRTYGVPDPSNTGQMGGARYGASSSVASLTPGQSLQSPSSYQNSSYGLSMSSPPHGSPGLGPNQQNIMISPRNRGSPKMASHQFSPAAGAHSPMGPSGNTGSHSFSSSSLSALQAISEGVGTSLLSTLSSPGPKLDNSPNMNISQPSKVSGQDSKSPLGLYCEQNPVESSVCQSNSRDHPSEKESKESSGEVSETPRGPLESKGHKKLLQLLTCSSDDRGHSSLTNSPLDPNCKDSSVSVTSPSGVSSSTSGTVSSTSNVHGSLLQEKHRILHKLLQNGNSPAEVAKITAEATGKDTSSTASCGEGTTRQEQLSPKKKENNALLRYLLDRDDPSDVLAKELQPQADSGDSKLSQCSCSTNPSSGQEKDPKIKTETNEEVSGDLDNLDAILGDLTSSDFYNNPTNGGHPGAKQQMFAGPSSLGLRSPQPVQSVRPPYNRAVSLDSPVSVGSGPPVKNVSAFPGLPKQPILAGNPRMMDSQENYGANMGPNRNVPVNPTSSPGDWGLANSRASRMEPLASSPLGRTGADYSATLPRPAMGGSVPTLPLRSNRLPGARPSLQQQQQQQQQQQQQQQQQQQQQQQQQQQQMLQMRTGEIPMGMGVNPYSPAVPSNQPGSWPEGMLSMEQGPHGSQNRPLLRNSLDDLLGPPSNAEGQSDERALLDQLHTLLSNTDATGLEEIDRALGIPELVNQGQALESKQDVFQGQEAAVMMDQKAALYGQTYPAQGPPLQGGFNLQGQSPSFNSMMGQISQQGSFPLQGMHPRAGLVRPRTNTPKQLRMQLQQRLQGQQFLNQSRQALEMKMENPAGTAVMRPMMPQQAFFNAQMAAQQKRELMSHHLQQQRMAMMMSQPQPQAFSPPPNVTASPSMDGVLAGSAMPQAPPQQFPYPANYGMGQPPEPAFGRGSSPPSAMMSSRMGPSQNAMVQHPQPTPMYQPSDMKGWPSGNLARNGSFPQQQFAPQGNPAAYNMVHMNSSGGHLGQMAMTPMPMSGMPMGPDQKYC

Decrease of EGFP signal, inactive:
Nc1nnc2c(C(F)(F)F)nc3ccccc3n12 -5.5%
O=C(CCc1nnc(Cc2ccc3c(c2)OCO3)o1)NCCc1ccccc1Cl -7.8%
CC1C(=O)N(Cc2ccccc2)c2ccccc2N1C(=O)c1ccccc1 (stereo not drawn) -15.4%
COc1cc(NC(=O)c2ccc(-c3csc(C)n3)cc2)c(OC)cc1Cl -15.5%
CCCC1(C(=O)OCC)NC(c2ccc(N(C)C)cc2)C2C(=O)N(c3ccc4c(c3)OCCO4)C(=O)C21 (stereo not drawn) -13.2%
CN(C)S(=O)(=O)c1cccc(NC(=O)COC(=O)C2(c3ccccc3F)CCCC2)c1 -3%
CC(=O)N1c2ccc(S(=O)(=O)N3CCCC(C(=O)NCc4ccc(Cl)cc4)C3)cc2CC1C (stereo not drawn) -5.2%
NC(=O)CC(NC(=O)Cc1ccc(Br)cc1)c1ccc(NC2CC3CCC2C3)c([N+](=O)[O-])c1 (stereo not drawn) 3.9%
Nc1c(N(CCO)C(=O)C2CCCCC2)c(=O)[nH]c(=O)n1Cc1ccccc1 -13.9%
O=C(O)CCCCCCCCc1cn(CN2C(=O)c3ccccc3C2=O)nn1 -13.1%
COCCCNc1nc2c(-c3cccc(C)c3)nnn2c2ccc(Cl)cc12 -12%
c1ccc(-n2cccc2)c(N2CCCCC2)c1 -13.4%
CC(C(=O)c1ccc(-c2ccccc2)cc1)[n+]1cccc(Br)c1 (stereo not drawn) -9.6%
CCCCC(=O)Nc1c2c(nn1-c1ccc([N+](=O)[O-])cc1)CS(=O)(=O)C2 -0.5%
COc1cc2ccccc2cc1C(=O)Nc1ccccc1C -1.6%
COc1ccc(OC)c(C(=O)NC(CC(N)=O)c2ccc(N3CCC(N4CCCCC4)CC3)c([N+](=O)[O-])c2)c1 (stereo not drawn) -7.7%
COc1ccc(-c2n[nH]c3c2CN(C(=O)c2ccc(F)cc2)CC3)cc1 -14.3%
C/C(=N\NC(=O)c1ccc2ccccc2c1)c1cccnc1 -18.3%
Cc1cccc(NC(=O)c2ccc([N+](=O)[O-])o2)c1 1.2%
Cc1ccc(-c2nc(CSCC(=O)NC3CCN(Cc4ccccc4)CC3)c(C)o2)cc1 -10%
CCCCC(=O)Nc1nnc(S(=O)(=O)N(C)Cc2ccco2)s1 0.2%
CCCCC(O)(CCCC)C(=O)NN(C(=O)CCl)c1ccccc1 -2.8%
O=C(C[n+]1cc(Br)cc2ccccc21)c1ccc(F)cc1 -1.9%
Cc1ccc(C(=O)N/C(=C\c2cn(C)c3ccccc23)C(=O)N2CCN(C)CC2)cc1 3.7%
O=C(CN1CCN(S(=O)(=O)c2ccc(Br)cc2)CC1)Nc1ccccc1C(=O)c1ccccc1 -4.8%
O=C(NCCCn1ccnc1)/C(=C\c1ccccc1F)NC(=O)c1ccccc1 -21.2%
COc1ccc(C2Nc3ccccc3C(=O)N2c2ccc(Cl)cc2)cc1Cn1cc([N+](=O)[O-])cn1 (stereo not drawn) -4.3%
CNC(=O)c1sc(NCc2ccccc2OC)nc1C -5%
CCc1ccc(C(=O)NN=C2CCCCCC2)s1 -8.5%
COc1ccc(NC2CCCN(C(=O)c3ccncc3)C2)cc1 (stereo not drawn) -13.8%
CCOc1ccccc1N1CCN(C(=O)c2ccc3[nH]c(C)c(C)c3c2)CC1 6.3%
COc1cc(CCC(=O)Nc2ccncc2Cl)cc(OC)c1OC -2.4%
CC(C)c1ccc(S(=O)(=O)N2CCC3(CC2)OCCO3)cc1 0.3%
O=Cc1c(NCCCN2CCCC2=O)c2ccccc2[nH]c1=O -1.8%
COc1cccc(OCC(O)CNC(=O)c2oc3c(C)c(C)ccc3c2C)c1 (stereo not drawn) -15.6%
CC1CCN(C(=O)c2ccccc2NC(=O)Cc2ccccc2)CC1 -1.7%
C=CCn1c(C23CC4CC(CC(C4)C2)C3)n[nH]c1=S -8.9%
Cc1ccc(NC(=S)Nc2ncccc2C)c(C)c1 -3.8%
COc1ccccc1CN1CCN(Cc2cc(OC)c(OC)cc2OC)CC1 -13.1%
N#CC(C#N)=CN=c1ccn(Cc2ccc(Cl)cc2Cl)cc1 -1.4%
C/C(CC(=O)NCc1ccc(Cl)cc1)=N\NC(=O)COc1ccc(C)cc1Br 2.8%
CC(Oc1cc2oc(=O)c3c(c2cc1Cl)CCCC3)C(=O)NCc1ccncc1 (stereo not drawn) -2.1%
CC(=O)c1cccc(NC(=O)CN2C(=O)c3cccnc3Oc3ccc(Cl)cc32)c1 -7.6%
COc1ccc(N2CCN(C(=O)c3cccs3)CC2)cc1 -8%
CC(Sc1nnnn1C)C(=O)NC(=O)NC1CCCCC1 (stereo not drawn) 12.9%
CCOc1cc(CN2CCCC(CO)(Cc3ccc(F)cc3F)C2)ccc1OC (stereo not drawn) -5.3%
CCOc1ccc2c(c1)c(=O)c(S(=O)(=O)c1ccc(C)cc1)cn2CC -6%
CCc1cccc(NC(=O)CCCN2C(=O)C(c3ccccc3)Oc3cccnc32)c1 (stereo not drawn) 4.5%
Cc1[nH]c2ccccc2c1C(=O)CN1CCCC(C)C1 (stereo not drawn) -10.8%
CC(C)CCOc1ccc(C(=O)C[N+]2(C)CCOCC2)cc1 -10%
CC(C)(C)NC(=O)C(c1ccc(Cl)cc1)N(CCO)C(=O)c1snc(C(N)=O)c1N (stereo not drawn) 2.5%
CC(=O)[C@@]12O[C@@H]1C[C@H]1[C@@H]3CC[C@H]4C[C@@H](O)CC[C@]4(C)[C@H]3CC[C@@]12C -26.4%
CNc1[nH]ncc1[N+](=O)[O-] 11.8%
